Source: PubChem BioAssay (Tox21)
Results filed as inconclusive are left out. Activity calls are given as the source filed them. Unless noted, calls follow the shape of the dose curve; as a rule, active = well fitted curve in the direction sought with a large enough effect in the repeat runs; inconclusive = weak or mixed curves; inactive = no such curve, though single readings can be large; an effect the other way counts as inactive or inconclusive.

Experiments:
[1] = qHTS assay to identify small molecule agonists of the peroxisome proliferator-activated receptor delta (PPARd) signaling pathway - cell viability counter screen (AID 743211); also: nearly all actives have a fitted effect of over 55% in size
In short: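 Counter screen for cytotoxicity run in parallel with the PPARd reporter screen. Beta-lactamase reporter HEK293H cells exposed to compounds 17 h; ATP-based CellTiter-Glo luminescence quantified viability.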

[2] = target: Peroxisome proliferator-activated receptor delta (Homo sapiens) (UniProt Q03181); experiment: qHTS assay to identify small molecule antagonists of the peroxisome proliferator-activated receptor delta (PPARd) signaling pathway (AID 743215; active = well fitted inhibition curve with a large enough effect in the signal ratio in the repeat runs, not every such curve was filed as active; the % refers to the signal ratio;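 also: cells stimulated with agonist L165041 at 300 nM final during compound exposure; series mostly up to about 62 µM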)
In short: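 HEK293H GeneBLAzer PPARd UAS-bla reporter cells; cpd + L165041 300 nM final, 17 h 37 C; LiveBLAzer B/G FRET substrate 2 h RT; fluorescence intensity read-out. Antagonist mode.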

[3] = qHTS assay to identify small molecule agonists of the farnesoid-X-receptor (FXR) signaling pathway - cell viability counter screen (AID 743218); also: nearly all actives have a fitted effect of over 45% in size
In short: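 Luminescence from CellTiter-Glo, read after 30 min at RT, reports viability of GeneBLAzer FXR-UAS-bla HEK 293T cells treated 16 h with compounds in the wells used for the beta-lactamase reporter.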

[4] = qHTS assay to identify small molecule antagonists of the farnesoid-X-receptor (FXR) signaling pathway - cell viability counter screen (AID 743221; active = well fitted cell-killing curve with a large enough effect in the repeat runs, not every such curve was filed as active; also: nearly all actives have a fitted effect of over 50% in size)
In short: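 Multiplexed counter screen: viability of FXR-bla HEK 293T cells under agonist stimulation by chenodeoxycholic acid (50 uM, final) and test compound for 16 h at 37 C, measured by CellTiter-Glo luminescence in the reporter wells.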

[5] = qHTS assay to identify small molecule agonists of the vitamin D receptor (VDR) signaling pathway - cell viability counter screen (AID 743224); also: series mostly up to about 63 µM; nearly all actives have a fitted effect of over 50% in size
In short: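 Cytotoxicity counter screen: VDR-bla cells, 16 h compound exposure at 37C, 5% CO2; CellTiter-Glo luminescence, 30 min RT, same wells as bla read.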

[6] = qHTS assay to identify small molecule antagonists of the vitamin D receptor (VDR) signaling pathway - cell viability counter screen (AID 743225); also: nearly all actives have a fitted effect of over 50% in size
In short: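 HEK293T VDR-bla; cpd + 1a,25-(OH)2D3 3 nM final, 16 h 37C/5% CO2; B/G FRET substrate 2 h RT; then CellTiter-Glo 30 min RT, luminescence.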

[7] = qHTS assay to identify small molecule agonists of the NFkB signaling pathway - cell viability counter screen (AID 1159515; calls by dose curve; also: series mostly up to about 61 µM; nearly all actives have a fitted effect of over 55% in size)
In short: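 ME-180 NFkB-bla cells, 2,000/well; overnight attach; compound 5 hr, 37 C/5% CO2; LiveBLAzer substrate 1.5 hr RT; then CellTiter-Glo in same wells, 30 min RT, luminescence read.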

[8] = qHTS assay to identify small molecule agonists of the endoplasmic reticulum stress response signaling pathway (AID 1159516; active = well fitted activation curve with a large enough effect in the signal ratio in the repeat runs, not every such curve was filed as active; the % refers to the signal ratio)
In short: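 HeLa ESRE-bla reporter line; cpd 5 h, 37 C/5% CO2; LiveBLAzer B/G FRET substrate 2 h RT; ex 405, em 460/530 nm.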

[9] = qHTS assay to identify small molecule agonists of the endoplasmic reticulum stress response signaling pathway - cell viability counter screen (AID 1159517; calls by dose curve;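 also: HeLa cells carrying an ER stress response element beta-lactamase reporter; series mostly up to about 61 µM; nearly all actives have a fitted effect of over 50% in size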)
In short: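 Cpd-treated ESRE-bla HeLa (5 hr, 37 C) → LiveBLAzer 2 hr RT → CellTiter-Glo 30 min RT → luminescence.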

[10] = qHTS assay to identify small molecule antagonists of the retinoid-related orphan receptor gamma (ROR-gamma) signaling pathway - cell viability counter screen (AID 1159520); also: nearly all actives have a fitted effect of over 50% in size
In short: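 Tet-on ROR gamma CHO cells (1,000/well) were plated 4 hr, given compounds in DMSO for 2 hr at 37 C, then induced with 1 uM final doxycycline for 16 hr. Viability was read as ATP by CellTiter-Glo luminescence after 30 min.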

[11] = qHTS assay to identify small molecule agonists of the AP-1 signaling pathway (AID 1159526; calls by dose curve)
[12] = target: Retinoic acid receptor RXR-alpha (Homo sapiens) (UniProt P19793); experiment: qHTS assay to identify small molecule agonists of the RXR signaling pathway (AID 1159527; calls by dose curve; also: nearly all actives have a fitted effect of over 35% in size; also: potency is read from the fitted curve at half-maximal effect)
In short: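 Cells plated at 2,000/well, rested 5 hr at 37 C, pin-dosed with DMSO compound solutions, incubated 16 hr, then loaded with B/G FRET substrate for 2 hr at RT before dual-emission fluorescence reading.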

[13] = qHTS assay to identify small molecule antagonists of the peroxisome proliferator-activated receptor delta (PPARd) signaling pathway - cell viability counter screen (AID 743213); also: nearly all actives have a fitted effect of over 50% in size
In short: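 Luminescence from CellTiter-Glo, added after the bla read and incubated 30 min at room temperature, gives viability of HEK293H PPARd-bla cells exposed to compounds for 17 h at 37 C with 300 nM L165041.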

[14] = target: Peroxisome proliferator-activated receptor delta (Homo sapiens) (UniProt Q03181); experiment: qHTS assay to identify small molecule agonists of the peroxisome proliferator-activated receptor delta (PPARd) signaling pathway (AID 743212; calls by dose curve)
In short: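 Cells expressing a UAS-driven beta-lactamase reporter (PPARd-bla HEK293H) were given test compounds after a 5 h settle and kept at 37 C. Reporter activity was then measured as FRET fluorescence using LiveBLAzer B/G substrate.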

[15] = target: Bile acid receptor (Homo sapiens) (UniProt Q96RI1); experiment: qHTS assay to identify small molecule antagonists of the farnesoid-X-receptor (FXR) signaling pathway (AID 743217; active = well fitted inhibition curve with a large enough effect in the signal ratio in the repeat runs, not every such curve was filed as active; the % refers to the signal ratio)
In short: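 Read-out: beta-lactamase FRET fluorescence (LiveBLAzer B/G substrate, 2 h, room temperature) in GeneBLAzer FXR-UAS-bla HEK 293T cells. Compounds were co-dosed with 50 uM chenodeoxycholic acid (final) and incubated 16 h at 37 °C.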

[16] = target: Bile acid receptor (Homo sapiens) (UniProt Q96RI1); experiment: qHTS assay to identify small molecule agonists of the farnesoid-X-receptor (FXR) signaling pathway (AID 743220; active = well fitted activation curve with a large enough effect in the signal ratio in the repeat runs, not every such curve was filed as active; the % refers to the signal ratio)
In short: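 FXR-UAS-bla HEK 293T cells carrying a UAS-driven beta-lactamase reporter were plated for 5 h at 37C/5% CO2, then exposed to DMSO-dissolved Tox21 10K compounds for 16 h at 37C. A LiveBLAzer B/G FRET substrate was loaded for 2 h at room temperature before fluorescence reading.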

[17] = target: Vitamin D3 receptor (Homo sapiens) (UniProt P11473); experiment: qHTS assay to identify small molecule agonists of the vitamin D receptor (VDR) signaling pathway (AID 743222; calls by dose curve)
In short: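 Beta-lactamase reporter readout (LiveBLAzer B/G FRET, 2 h RT) in VDR-bla cells after 16 h compound treatment at 37C, 5% CO2; cells pre-incubated 4 h before pin transfer of DMSO solutions.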

[18] = target: Vitamin D3 receptor (Homo sapiens) (UniProt P11473); experiment: qHTS assay to identify small molecule antagonists of the vitamin D receptor (VDR) signaling pathway (AID 743223; active = well fitted inhibition curve with a large enough effect in the signal ratio in the repeat runs, not every such curve was filed as active; the % refers to the signal ratio)
In short: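 Cells carrying a VDR-driven beta-lactamase reporter (VDR-bla) were co-treated with compound and 3 nM final 1alpha,25-dihydroxyvitamin D3 for 16 h at 37C; reporter activity was measured as FRET substrate fluorescence after 2 h at room temperature.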

[19] = qHTS assay to identify small molecule agonists of the AP-1 signaling pathway - cell viability counter screen (AID 1159525; calls by dose curve; also: nearly all actives have a fitted effect of over 55% in size)
In short: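 Each titration point was normalised to DMSO and tetra n-octyl ammonium bromide controls. The read was Cell Titer Glo luminescence after 30 min at RT, following 5 h compound exposure of ME-180 AP-1-bla cells at 37 °C.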

Measured: Potency

Chain of Vitamin D3 receptor (Homo sapiens) (P11473 whole entry, looked up): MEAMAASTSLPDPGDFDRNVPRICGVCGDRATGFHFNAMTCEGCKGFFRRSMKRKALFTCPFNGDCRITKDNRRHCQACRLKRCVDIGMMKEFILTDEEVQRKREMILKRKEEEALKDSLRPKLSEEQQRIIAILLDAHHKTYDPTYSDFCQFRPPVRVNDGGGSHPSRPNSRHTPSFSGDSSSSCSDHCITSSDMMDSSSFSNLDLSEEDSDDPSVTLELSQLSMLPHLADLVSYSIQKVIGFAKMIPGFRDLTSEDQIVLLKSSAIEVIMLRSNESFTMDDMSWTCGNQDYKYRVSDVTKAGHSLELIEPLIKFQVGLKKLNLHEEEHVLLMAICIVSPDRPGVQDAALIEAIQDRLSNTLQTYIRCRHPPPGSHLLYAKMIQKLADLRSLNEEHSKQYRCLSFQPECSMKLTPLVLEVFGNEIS
Chain of Bile acid receptor (Homo sapiens) (Q96RI1 whole entry, looked up): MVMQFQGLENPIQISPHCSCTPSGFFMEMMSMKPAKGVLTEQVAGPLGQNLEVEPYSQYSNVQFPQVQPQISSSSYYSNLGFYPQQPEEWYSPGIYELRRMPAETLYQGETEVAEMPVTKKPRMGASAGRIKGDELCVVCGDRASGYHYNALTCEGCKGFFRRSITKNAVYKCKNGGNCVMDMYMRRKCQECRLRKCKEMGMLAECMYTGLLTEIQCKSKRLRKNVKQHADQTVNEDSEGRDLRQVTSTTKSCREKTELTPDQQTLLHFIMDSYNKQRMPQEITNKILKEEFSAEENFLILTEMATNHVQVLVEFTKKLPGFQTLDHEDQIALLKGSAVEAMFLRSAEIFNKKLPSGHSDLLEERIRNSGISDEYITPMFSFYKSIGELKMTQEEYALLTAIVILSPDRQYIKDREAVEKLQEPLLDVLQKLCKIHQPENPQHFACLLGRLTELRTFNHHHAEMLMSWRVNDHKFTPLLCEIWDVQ
Chain of Retinoic acid receptor RXR-alpha (Homo sapiens) (P19793 whole entry, looked up): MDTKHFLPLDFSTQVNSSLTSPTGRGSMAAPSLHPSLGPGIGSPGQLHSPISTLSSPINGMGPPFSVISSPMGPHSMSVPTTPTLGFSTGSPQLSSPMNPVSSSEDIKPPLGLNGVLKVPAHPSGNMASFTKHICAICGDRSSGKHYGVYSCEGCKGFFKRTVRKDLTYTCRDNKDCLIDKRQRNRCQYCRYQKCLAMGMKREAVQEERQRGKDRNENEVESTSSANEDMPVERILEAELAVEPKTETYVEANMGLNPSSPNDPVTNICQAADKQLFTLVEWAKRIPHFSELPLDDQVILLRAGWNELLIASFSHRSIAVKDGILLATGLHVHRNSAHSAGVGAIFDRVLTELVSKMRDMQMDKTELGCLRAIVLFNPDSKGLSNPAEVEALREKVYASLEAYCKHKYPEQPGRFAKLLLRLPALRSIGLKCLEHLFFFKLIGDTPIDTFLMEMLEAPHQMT
Chain of Peroxisome proliferator-activated receptor delta (Homo sapiens) (Q03181 whole entry, looked up): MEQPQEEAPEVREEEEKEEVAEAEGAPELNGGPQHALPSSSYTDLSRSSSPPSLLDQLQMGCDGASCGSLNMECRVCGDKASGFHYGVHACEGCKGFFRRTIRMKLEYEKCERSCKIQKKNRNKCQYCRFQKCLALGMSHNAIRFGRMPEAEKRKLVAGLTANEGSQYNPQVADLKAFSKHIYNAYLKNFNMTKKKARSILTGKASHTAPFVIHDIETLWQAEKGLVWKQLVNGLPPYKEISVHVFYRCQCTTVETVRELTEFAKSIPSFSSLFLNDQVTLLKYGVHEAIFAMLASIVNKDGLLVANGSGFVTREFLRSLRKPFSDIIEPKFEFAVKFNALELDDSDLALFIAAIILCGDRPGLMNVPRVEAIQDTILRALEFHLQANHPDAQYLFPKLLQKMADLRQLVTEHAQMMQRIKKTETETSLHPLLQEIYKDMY

O=P(Cl)(Cl)Cl
not listed: [13] | [14] | [15] | [16] | [17] | [18] | [19]
inactive: all other assays above

CC(=O)O.CC(=O)O.CC(=O)O.CC(=O)O.CC(=O)O.CC(=O)O.CC(=O)O.O.O.[Cr].[Cr].[Cr]
not listed: [2] | [14] | [15] | [16] | [17] | [18] | [19]
inactive: all other assays above

NC(=O)C(Cl)Cl
inactive: [13] | [3] | [5] | [6] | [7] | [8] | [9] | [10] | [11] | [12]

Cc1ccc(C)c2ccccc12
not listed: [5] | [12]
inactive: all other assays above

COP(=S)(OC)Oc1nc(Cl)c(Cl)cc1Cl
not listed: [1] | [2] | [11] | [12] | [13] | [14] | [17] | [18]
inactive: all other assays above

CN1CCc2cc(Cl)c(O)cc2[C@H]2c3ccccc3CC[C@@H]21
inactive: [2] | [4] | [5] | [7] | [8] | [9] | [10] | [19] | [11]

Clc1cc(Cl)c(-c2cc(Cl)c(Cl)cc2Cl)cc1Cl
not listed: [1] | [2] | [11] | [12] | [13] | [16]
inactive: all other assays above

CCC1COC(Cn2cncn2)(c2ccc(Cl)cc2Cl)O1 (stereo not given)
not listed: [4] | [12] | [15] | [16]
inactive: all other assays above

CCC1(CC)C(=O)N=C(O)NC1=O
not listed: [6] | [11] | [14] | [15] | [16]
inactive: all other assays above

O=C(CCCCl)c1ccc(F)cc1
not listed: [1] | [2] | [14] | [15] | [16] | [17] | [18]
inactive: all other assays above

CN1[C@@H]2CC[C@H]1CC(O)C2 (stereo not given in full)
not listed: [5] | [12] | [15] | [16]
inactive: all other assays above

CNC(=O)Oc1cc(C)cc(C(C)C)c1
active: [12] 11 µM
not listed: [15] | [16] | [19]
inactive: all other assays above

CC(Cl)CCl (stereo not given)
not listed: [15] | [16] | [19]
inactive: all other assays above

COP(=S)(NC(C)C)Oc1ccc(C)cc1[N+](=O)[O-] (stereo not given)
not listed: [5] | [12] | [16]
inactive: all other assays above

O=[N+]([O-])[O-].[Tl+]
inactive: [1] | [3] | [4] | [6] | [7] | [8] | [9] | [10] | [11] | [12]

O=C(Cl)c1ccccc1F
not listed: [12] | [16] | [19]
inactive: all other assays above

CNC(=O)O/N=C(\C)C(C)S(C)(=O)=O (stereo not given)
not listed: [11] | [12]
inactive: all other assays above

Nc1ccc(Cl)cc1C(=O)c1ccccc1F
not listed: [3] | [11] | [12] | [13] | [17] | [18]
inactive: all other assays above

CNC(=O)CSP(=O)(OC)OC
not listed: [4] | [12] | [13] | [14] | [17] | [18]
inactive: all other assays above

CCN(CC)C(=O)N[C@@H]1C=C2c3cccc4[nH]cc(c34)C[C@@H]2N(C)C1
not listed: [2] | [3] | [5] | [14] | [15] | [18]
inactive: all other assays above
